This passage reports growth results from PubChem BioAssay (NCI).

Test systems include NCI-H23 lung; NCI-H322M lung; HOP-62 NSCLC; NCI-H460 lung; HOP-92 NSCLC; NCI-H522 lung; A549/ATCC NSCLC; 786-0 renal; DU-145 prostate; COLO 205 colon.
Assay in all cases: NCI-60 one-dose screen, 48 h (100 = growth as untreated, 0 = no growth, -100 = all killed)
Common to all, as to conditions: 10 µM unless noted

This is part of a sample that, as a whole, favours compounds with a hit. Of some 83,000 tested, about 20% had one in any assay.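 Percent growth is the endpoint: 0 to 100 indicates growth inhibition (40 means 60% inhibition), 0 means no net growth, and negative values indicate cell death.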 A number with no mark means an inactive call. Calls of active or inactive are those of the source. How the source made its calls: active means growth percent below 10; inactive means the rest.

Regarding `COc1cc(C#N)cc2[nH]c(=O)oc12`, the growth was 104% in the test on NCI-H23 lung; 106% with NCI-H322M lung; 103% in the test on HOP-62 NSCLC; 110% with NCI-H460 lung; 95.5% with HOP-92 NSCLC; 103% with NCI-H522 lung. For the same compound, the results for the growth in the test with A549/ATCC NSCLC, with 786-0 renal and in the test on DU-145 prostate were 101%, 98.7% and 99%, respectively.
For the compound `CCOc1cc(Cl)c(C(C)NC(=O)c2cccc(OC)c2)cc1OCC` (stereo unspecified), the growth is 4.89% (active) in the test on NCI-H23 lung; 127% in the test on NCI-H322M lung; -11.2% (active) with HOP-62 NSCLC; 13.6% in the test on NCI-H460 lung; -46.3% (active) with HOP-92 NSCLC; -76.1% (active) in the test with NCI-H522 lung. For the same compound, the growth in the test with A549/ATCC NSCLC was 17.3%; in the test on 786-0 renal, -74.9% (active); with COLO 205 colon it was -84.8% (active); in the test on DU-145 prostate, -21.7% (active).
For the compound `O=C(NC1C(O)OC(CO)C(O)C1O)NS(=O)(=O)c1ccc(Cl)cc1` (stereo unspecified), the growth was 104% in the test on NCI-H23 lung; 99.5% in the test with NCI-H322M lung; 92.9% in the test with HOP-62 NSCLC; 104% in the test with NCI-H460 lung; 101% with HOP-92 NSCLC; 100% with NCI-H522 lung. In addition, the growth was 109% with A549/ATCC NSCLC, 104% in the test with 786-0 renal, 114% in the test with COLO 205 colon and 108% with DU-145 prostate.
With `O=C(NCc1ccccc1)C1CN(c2ccc(Cl)cc2)N(c2ccc(Cl)cc2)C1=O` (stereo unspecified), the growth in the test on NCI-H23 lung was 94%; in the test on NCI-H322M lung, 95.8%; in the test on HOP-62 NSCLC it was 74.6%; in the test on NCI-H460 lung, 85.6%; in the test with HOP-92 NSCLC, 86.5%; in the test on NCI-H522 lung it was 65.6%. In addition, the growth is 69.6% in the test with A549/ATCC NSCLC, 99.3% in the test on 786-0 renal and 97.5% in the test with DU-145 prostate.
Consider `COc1cccc(-c2nn(C)c3sc(C(=O)NCCN4CCN(c5ccccc5F)CC4)cc23)c1`, for which the growth in the test on NCI-H23 lung was 91.2%; in the test on NCI-H322M lung, 87.3%; in the test with HOP-62 NSCLC it was 81.4%; in the test on NCI-H460 lung, 57.6%; in the test with HOP-92 NSCLC, 14.9%; in the test with NCI-H522 lung it was 60.9%. The growth in the test on A549/ATCC NSCLC is 74.7%; in the test on 786-0 renal, 57.6%; with COLO 205 colon it was -78.4% (active); with DU-145 prostate it was 89.4%.
For the compound `COc1ccc(/C(C#N)=C/c2nc3c(N4CCOCC4)nc(Cl)nc3n2C)cc1OC`, the growth with NCI-H23 lung is 24%; with NCI-H322M lung, 29.9%; in the test with HOP-62 NSCLC, 25.3%; in the test on NCI-H460 lung it was -15.2% (active); in the test on HOP-92 NSCLC, -12.2% (active); in the test with NCI-H522 lung, -28.4% (active). Moreover, the figures for the growth with A549/ATCC NSCLC, with 786-0 renal and in the test with DU-145 prostate were 21.1%, -61.5% (active) and 8.07% (active), respectively.
Take `Brc1ccc(Oc2ccc(Nc3ncnc4onc(-c5ccccc5)c34)cc2)cc1`: the growth with NCI-H23 lung was 94.3%; with NCI-H322M lung it was 110%; in the test on HOP-62 NSCLC, 99.8%; in the test with NCI-H460 lung it was 103%; in the test on HOP-92 NSCLC, 110%; in the test with NCI-H522 lung, 97.8%. For the same compound, the growth in the test with A549/ATCC NSCLC was 95.5%; with 786-0 renal, 98.5%; with COLO 205 colon it was 112%; with DU-145 prostate, 102%.
Take `Cc1ccc(NCCNCC(O)CO)c2c(=O)c3ccccc3sc12` (stereo unspecified): the growth in the test with NCI-H23 lung is 29.6%; in the test on NCI-H322M lung, 25.1%; in the test on HOP-62 NSCLC, 20.3%; in the test on NCI-H460 lung, -66.3% (active); in the test on HOP-92 NSCLC, -2.88% (active); in the test with NCI-H522 lung, 26.6%. Also, the growth in the test with A549/ATCC NSCLC is -2.08% (active); in the test on 786-0 renal it was 27.1%; in the test with COLO 205 colon, -87.2% (active); in the test on DU-145 prostate, 11.9%.
On to `CCC(C)(C)C(=O)O[C@H]1C[C@@H](C)C=C2C=C[C@H](C)[C@H](CC[C@@H]3CC=CC(=O)O3)[C@H]21`, for which the growth in the test on NCI-H23 lung was 78%; in the test with NCI-H322M lung it was 103%; in the test with HOP-62 NSCLC, 108%; with NCI-H460 lung it was 101%; with HOP-92 NSCLC, 75.3%; in the test on NCI-H522 lung, 39.4%. Also, the growth was 78.7% in the test on A549/ATCC NSCLC, 110% in the test on 786-0 renal, 72.7% with COLO 205 colon and 82.7% in the test with DU-145 prostate.
Consider `CC(=O)SC1CC(=O)C=C2CCC3C4CCC(=O)OC4(C)CCC3C21C` (stereo unspecified), for which the growth with NCI-H23 lung was 111%; in the test with NCI-H322M lung, 120%; with HOP-62 NSCLC, 106%; in the test with NCI-H460 lung it was 115%; in the test on HOP-92 NSCLC it was 97.6%; in the test with NCI-H522 lung, 92.7%. For the same compound, the growth was 105% with A549/ATCC NSCLC, 101% with 786-0 renal, 116% in the test on COLO 205 colon and 116% in the test on DU-145 prostate.
As to `CCN(CC)CCNC(=O)C(Cl)=C1C(Cl)=C(Cl)C(Cl)=C1Cl`, the growth in the test with NCI-H23 lung was 55.9%; in the test on NCI-H322M lung, 81.7%; in the test on HOP-62 NSCLC it was 75.5%; with NCI-H460 lung, 19.3%; in the test with HOP-92 NSCLC, 53.8%; in the test on NCI-H522 lung, -14.7% (active). Besides, the growth is 46.6% with A549/ATCC NSCLC, 90.1% in the test on 786-0 renal, 54.5% with COLO 205 colon and 48.4% with DU-145 prostate.
For the compound `CN(C)CCCNCc1ccc(-c2ccc(F)c(Cl)c2)o1`, the growth was 77.1% in the test with NCI-H23 lung; 65% in the test on NCI-H322M lung; 19.2% in the test on HOP-62 NSCLC; -58.4% (active) in the test on NCI-H460 lung; 35.7% with HOP-92 NSCLC; 19.5% with NCI-H522 lung. In addition, the growth is -50.5% (active) in the test with A549/ATCC NSCLC, 49.6% in the test with 786-0 renal and 19.7% in the test on DU-145 prostate.
Take `COc1ccc(C2=NN(/C=C3\SC(=O)NC3=Nc3ccc(F)cc3)C(c3ccc(F)cc3)C2)cc1` (stereo unspecified): the growth in the test on NCI-H23 lung is 96.9%; in the test with NCI-H322M lung, 93.7%; in the test on HOP-62 NSCLC it was 105%; with NCI-H460 lung it was 101%; with HOP-92 NSCLC, 99.7%; in the test on NCI-H522 lung, 91.2%. Moreover, the growth in the test with A549/ATCC NSCLC is 92%; with 786-0 renal, 92.7%; in the test on COLO 205 colon, 106%; with DU-145 prostate, 102%.
On to `CC(C)c1ccc(S(=O)(=O)NC(=O)NC2CCCC2)cc1`, for which the growth was 101% in the test with NCI-H23 lung; 98% with NCI-H322M lung; 100% with HOP-62 NSCLC; 104% with NCI-H460 lung; 107% with HOP-92 NSCLC; 97.2% in the test on NCI-H522 lung. Moreover, the growth was 87.7% in the test with A549/ATCC NSCLC, 103% in the test with 786-0 renal, 108% in the test on COLO 205 colon and 107% in the test with DU-145 prostate.
